This note sets out measurements from ChEMBL document CHEMBL2218924, “A broad activity screen in support of a chemogenomic map for kinase signalling research and drug discovery” (Biochem J, 2013).

Assay [1] has as its target Tyrosine-protein kinase SYK (Homo sapiens) (UniProt P43405). Particulars: at 10 µM.
Assay [2] has as its target T1, Mitogen-activated protein kinase kinase kinase 7 (Homo sapiens) (UniProt O43318).
T1 sequence (whole entry): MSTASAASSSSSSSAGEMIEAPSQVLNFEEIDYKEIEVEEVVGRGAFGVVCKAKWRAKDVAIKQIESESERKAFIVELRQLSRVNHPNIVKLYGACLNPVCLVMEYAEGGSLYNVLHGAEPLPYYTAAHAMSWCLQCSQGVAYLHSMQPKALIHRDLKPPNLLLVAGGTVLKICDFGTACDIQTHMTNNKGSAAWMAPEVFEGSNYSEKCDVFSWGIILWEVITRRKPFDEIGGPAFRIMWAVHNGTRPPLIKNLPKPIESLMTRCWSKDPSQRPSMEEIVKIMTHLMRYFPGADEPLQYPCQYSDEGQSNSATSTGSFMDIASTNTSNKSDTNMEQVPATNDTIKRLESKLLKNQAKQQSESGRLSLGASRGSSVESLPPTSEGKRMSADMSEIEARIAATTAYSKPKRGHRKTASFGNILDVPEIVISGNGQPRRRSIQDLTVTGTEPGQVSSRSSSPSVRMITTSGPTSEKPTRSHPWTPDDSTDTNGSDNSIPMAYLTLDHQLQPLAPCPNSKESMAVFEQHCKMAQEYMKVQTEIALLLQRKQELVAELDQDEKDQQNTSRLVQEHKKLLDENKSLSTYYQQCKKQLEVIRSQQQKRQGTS
Particulars: at 1 µM.

Assay [3] has as its target T1, Mitogen-activated protein kinase kinase kinase 7 (Homo sapiens). As to conditions: at 10 µM.
Assay [4] deals with T2, Serine/threonine-protein kinase TAO1 (Homo sapiens) (UniProt Q7L7X3).
T2 sequence (whole entry): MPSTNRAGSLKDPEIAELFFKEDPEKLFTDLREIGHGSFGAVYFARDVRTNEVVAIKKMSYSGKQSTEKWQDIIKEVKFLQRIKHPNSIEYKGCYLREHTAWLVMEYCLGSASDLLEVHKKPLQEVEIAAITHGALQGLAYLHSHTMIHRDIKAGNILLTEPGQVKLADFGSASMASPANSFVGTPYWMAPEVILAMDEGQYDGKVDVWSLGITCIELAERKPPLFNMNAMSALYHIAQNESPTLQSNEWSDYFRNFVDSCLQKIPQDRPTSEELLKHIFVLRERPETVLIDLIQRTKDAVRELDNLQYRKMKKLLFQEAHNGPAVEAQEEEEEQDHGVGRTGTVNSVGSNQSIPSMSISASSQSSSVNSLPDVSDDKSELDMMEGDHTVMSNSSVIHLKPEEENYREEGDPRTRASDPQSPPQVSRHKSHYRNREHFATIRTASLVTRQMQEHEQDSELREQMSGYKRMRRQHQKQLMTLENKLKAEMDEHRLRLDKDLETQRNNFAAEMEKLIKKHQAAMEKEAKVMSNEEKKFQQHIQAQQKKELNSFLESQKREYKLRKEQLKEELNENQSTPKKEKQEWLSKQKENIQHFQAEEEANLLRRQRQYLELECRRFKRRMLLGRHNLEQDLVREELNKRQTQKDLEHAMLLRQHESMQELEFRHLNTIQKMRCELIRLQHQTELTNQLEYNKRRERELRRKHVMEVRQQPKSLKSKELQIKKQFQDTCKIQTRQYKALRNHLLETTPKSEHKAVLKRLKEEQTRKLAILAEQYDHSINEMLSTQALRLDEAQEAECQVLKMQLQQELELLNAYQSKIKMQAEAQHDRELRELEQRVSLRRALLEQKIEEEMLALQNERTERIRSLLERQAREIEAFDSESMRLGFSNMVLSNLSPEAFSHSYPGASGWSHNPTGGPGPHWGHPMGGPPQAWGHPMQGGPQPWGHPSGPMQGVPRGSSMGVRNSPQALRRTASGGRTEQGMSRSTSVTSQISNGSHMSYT
Particulars: at 1 µM.

The target of assay [5] is T2, Serine/threonine-protein kinase TAO1 (Homo sapiens). As to conditions: at 10 µM.
Assay [6] deals with T3, Serine/threonine-protein kinase TAO2 (Homo sapiens) (UniProt Q9UL54).
T3 sequence (whole entry): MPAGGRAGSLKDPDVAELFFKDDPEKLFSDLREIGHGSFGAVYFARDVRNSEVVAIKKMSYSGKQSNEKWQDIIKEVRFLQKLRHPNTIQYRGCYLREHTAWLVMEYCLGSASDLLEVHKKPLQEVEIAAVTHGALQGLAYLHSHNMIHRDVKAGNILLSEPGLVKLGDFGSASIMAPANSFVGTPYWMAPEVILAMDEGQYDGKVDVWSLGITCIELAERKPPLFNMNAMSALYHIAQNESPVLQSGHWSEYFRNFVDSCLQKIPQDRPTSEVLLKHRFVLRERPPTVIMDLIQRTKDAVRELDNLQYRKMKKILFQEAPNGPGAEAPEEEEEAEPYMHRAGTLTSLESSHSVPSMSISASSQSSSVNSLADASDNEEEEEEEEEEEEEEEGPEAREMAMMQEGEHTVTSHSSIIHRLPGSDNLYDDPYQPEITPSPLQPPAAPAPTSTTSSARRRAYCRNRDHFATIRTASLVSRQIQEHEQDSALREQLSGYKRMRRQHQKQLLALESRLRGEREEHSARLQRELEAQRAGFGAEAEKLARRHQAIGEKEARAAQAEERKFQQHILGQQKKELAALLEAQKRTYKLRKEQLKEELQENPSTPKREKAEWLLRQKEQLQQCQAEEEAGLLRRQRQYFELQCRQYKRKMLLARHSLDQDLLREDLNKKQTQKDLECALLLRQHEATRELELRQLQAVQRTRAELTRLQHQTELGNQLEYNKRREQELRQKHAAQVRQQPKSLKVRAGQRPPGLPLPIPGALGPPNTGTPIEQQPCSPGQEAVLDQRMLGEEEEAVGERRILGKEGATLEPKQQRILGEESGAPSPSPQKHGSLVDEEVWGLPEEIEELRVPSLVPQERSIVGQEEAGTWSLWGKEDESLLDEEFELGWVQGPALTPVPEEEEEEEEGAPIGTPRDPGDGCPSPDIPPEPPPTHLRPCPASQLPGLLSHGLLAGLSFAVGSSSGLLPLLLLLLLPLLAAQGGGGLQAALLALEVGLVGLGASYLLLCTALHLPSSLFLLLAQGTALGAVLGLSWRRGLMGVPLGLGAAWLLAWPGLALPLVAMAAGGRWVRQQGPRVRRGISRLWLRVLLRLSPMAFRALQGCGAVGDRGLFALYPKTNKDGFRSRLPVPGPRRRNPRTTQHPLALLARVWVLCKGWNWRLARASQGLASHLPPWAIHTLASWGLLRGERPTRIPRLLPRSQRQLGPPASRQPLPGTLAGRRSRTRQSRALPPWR
Particulars: at 1 µM.

Assay [7] addresses T3, Serine/threonine-protein kinase TAO2 (Homo sapiens). Particulars: at 10 µM.
Assay [8] deals with T4, Serine/threonine-protein kinase TAO3 (Homo sapiens) (UniProt Q9H2K8).
T4 sequence (whole entry): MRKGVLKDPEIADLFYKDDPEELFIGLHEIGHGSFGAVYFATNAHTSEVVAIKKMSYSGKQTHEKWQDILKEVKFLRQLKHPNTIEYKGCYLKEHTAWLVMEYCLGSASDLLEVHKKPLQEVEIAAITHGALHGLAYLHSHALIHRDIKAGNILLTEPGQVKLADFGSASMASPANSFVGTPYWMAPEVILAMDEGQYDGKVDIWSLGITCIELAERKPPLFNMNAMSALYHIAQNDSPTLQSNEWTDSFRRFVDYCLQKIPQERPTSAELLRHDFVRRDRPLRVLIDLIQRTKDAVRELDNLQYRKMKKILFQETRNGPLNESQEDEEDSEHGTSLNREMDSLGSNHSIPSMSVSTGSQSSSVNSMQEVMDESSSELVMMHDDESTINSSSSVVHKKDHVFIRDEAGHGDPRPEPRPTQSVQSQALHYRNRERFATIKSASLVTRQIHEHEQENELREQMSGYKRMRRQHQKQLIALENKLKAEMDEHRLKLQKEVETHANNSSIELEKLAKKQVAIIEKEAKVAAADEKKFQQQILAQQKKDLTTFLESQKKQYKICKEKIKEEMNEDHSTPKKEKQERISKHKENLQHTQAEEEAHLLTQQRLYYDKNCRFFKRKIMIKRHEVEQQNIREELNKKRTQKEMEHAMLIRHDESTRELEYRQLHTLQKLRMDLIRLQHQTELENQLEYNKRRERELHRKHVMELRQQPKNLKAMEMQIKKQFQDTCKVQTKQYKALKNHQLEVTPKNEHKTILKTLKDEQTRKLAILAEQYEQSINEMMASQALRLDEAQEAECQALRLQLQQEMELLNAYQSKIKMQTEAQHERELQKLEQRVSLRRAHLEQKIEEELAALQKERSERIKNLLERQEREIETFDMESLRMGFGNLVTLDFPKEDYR
Particulars: at 1 µM.

Assay [9] addresses T4, Serine/threonine-protein kinase TAO3 (Homo sapiens). As to conditions: at 10 µM.
For assay [10], the target named is T5, Serine/threonine-protein kinase TBK1 (Homo sapiens) (UniProt Q9UHD2).
T5 sequence (whole entry): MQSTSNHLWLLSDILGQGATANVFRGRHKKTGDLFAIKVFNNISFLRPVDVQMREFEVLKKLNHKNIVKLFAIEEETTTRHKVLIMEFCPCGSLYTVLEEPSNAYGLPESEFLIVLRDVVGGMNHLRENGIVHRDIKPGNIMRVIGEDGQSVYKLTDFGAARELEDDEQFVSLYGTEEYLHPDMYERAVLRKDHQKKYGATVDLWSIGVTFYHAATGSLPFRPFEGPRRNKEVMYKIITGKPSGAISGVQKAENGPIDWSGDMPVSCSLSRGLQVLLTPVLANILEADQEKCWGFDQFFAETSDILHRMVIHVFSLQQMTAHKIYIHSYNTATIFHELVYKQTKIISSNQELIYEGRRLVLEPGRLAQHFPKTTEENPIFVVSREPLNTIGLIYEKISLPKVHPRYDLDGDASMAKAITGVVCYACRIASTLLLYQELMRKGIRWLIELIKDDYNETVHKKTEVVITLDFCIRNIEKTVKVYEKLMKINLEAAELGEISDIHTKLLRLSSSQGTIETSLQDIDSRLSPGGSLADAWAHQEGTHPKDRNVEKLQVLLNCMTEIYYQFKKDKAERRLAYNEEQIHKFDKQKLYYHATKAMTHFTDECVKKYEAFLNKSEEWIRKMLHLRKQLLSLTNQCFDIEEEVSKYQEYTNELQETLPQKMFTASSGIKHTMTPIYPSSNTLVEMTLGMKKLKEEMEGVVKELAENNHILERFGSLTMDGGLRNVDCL
Particulars: at 1 µM.

`COc1cccc(-c2cc(=O)c3ccccc3o2)c1N`: the residual activity in [1] was 113%; in assay [2] it was 101%; in assay [3] it was 98%; in assay [4], 99%; in assay [5], 85%; in assay [6], 112%. For the same compound, the residual activity in assay [7] worked out at 92%; in assay [8], 95%; in assay [9] it was 87%; in assay [10], 97%.
